Screens from PubChem.
TLR9-MyD88 block = blocks human TLR9 binding to MyD88; CHO BLA complementation TLR9-MyD88, CCF4 FRET ratio; inhibition, % at 4.98 µM; hit rate 0.21% among 340,000; AID 504734;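 active = inhibition above the mean over all tested compounds plus 3 SD, cut at about 21% in these data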
TLR4-MyD88 BLA = TLR4-MyD88 interaction inhibition in cells; AID 861; HeLa CL3-4 TLR4/MyD88 BLA complementation, FRET ratio; O00206+Q99836; hit rate 0.18% among 200,000; inhibition, % at 8.4 µM; in the data active = inhibition above about 25%
NOD2-RIPK2 inh = blocks binding of human NOD2 to RIPK2. O43353. inhibition, % at 4.98 µM. hit rate 0.38% among 360,000. CHO BLA complementation NOD2-RIPK2, CCF4 ratio; in the data active = inhibition above about 21%
NPR1 activator = GC-A (human) enzyme activation. P16066. HEK293 GC-A cells, cGMP TR-FRET, EC30 ANP; 0% at EC30 ANP, 100% saturating ANP. activation, % at 10 µM. AID 1671463. hit rate 0.14% among 370,000; in the data active = activation above about 40%
Neddyl block = inhibitors of human cullin neddylation; hit rate 0.58% among 360,000; inhibition, % at 25 µM; AID 651699; TR-FRET cullin neddylation, biochemical; in the data active = inhibition above about 36%
NPR2 activator = GC-B (human) receptor activation. P20594. HEK293-GC-B cells, CNP EC30, cGMP TR-FRET; 0% at EC30 CNP, 100% saturating CNP. activation, % at 10 µM. hit rate 0.11% among 370,000. AID 1920062;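 active = activation at 10 µM reaching about 35% in either raw or pattern-adjusted values, limit read from the data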
NOD2-RIPK2 conf = confirmation of human NOD2-RIPK2 interaction inhibitors; shares compounds with NOD2-RIPK2 inh; CHO cells, NOD2-RIPK2 BLA complementation, CCF4 FRET; inhibition, % at 4.98 µM; hit rate 70% among 1,200;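 active = mean inhibition across replicates above a set limit taken from the earlier primary screen, cut at about 21% in these data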
BLA counter = counter-screen for NOD2-RIPK2 interaction inhibitors: BLA reporter; shares compounds with NOD2-RIPK2 inh; CHO BLA reporter, CCF4 FRET ratio, counterscreen; inhibition, % at 4.98 µM; hit rate 57% among 1,200; AID 624371;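 active = mean inhibition above the low-control mean inhibition plus three low-control SD, cut at about 11% in these data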
Neddyl inh conf = confirmation of human cullin neddylation inhibitors | shares compounds with Neddyl block | TR-FRET cullin neddylation biochemical assay | calls only at 25 µM | hit rate 13% among 1,800 | AID 652217; in the data active = inhibition above about 40%;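 note: neddylation substrate is the cullin 1 ring ligase complex with SKP2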
Hits are given with their value; . = inactive; / = not tested or not shown; + = active, no number. Rows were chosen to be rich in hits. Some 1.2% of all compounds tested hit in one or more screens of this group.

SMILES | TLR9-MyD88 block | TLR4-MyD88 BLA | NOD2-RIPK2 inh | NPR1 activator | Neddyl block | NPR2 activator | NOD2-RIPK2 conf | BLA counter | Neddyl inh conf
O=C1CN=C(c2ccc[nH]2)c2cc(Cl)ccc2N1 | . | / | . | . | 39 | . | / | / | +
N/C(=N/[N+](=O)[O-])N1CCN(C(=O)c2ccc(Cl)cc2)CC1 | . | . | . | . | . | . | / | / | /
COc1cc(/C=C/[N+](=O)[O-])ccc1O | . | . | 42 | . | . | . | 44 | . | /
COc1ccc2nc(-c3ccc(CN4CCC(n5nnc6ccccc65)CC4)cc3)c(-c3ccccc3)nc2c1 | / | / | / | . | / | . | / | / | /
C=CCN1CCc2cccc3c2[C@H]1Cc1ccc(O)c(O)c1-3 | . | / | . | . | . | . | / | / | /
ClCCN(CCCl)c1ccc(C=Cc2ccncn2)cc1 | / | / | 63 | . | . | . | 47 | 60 | /
CN(C)C(=O)Oc1c(Cl)cc(Cl)c2ccccc12 | . | . | . | . | . | . | / | / | /
O=C1C2CCN(CC2)C1Cc1ccc(OCc2ccccc2)cc1 (stereo not drawn) | . | . | . | . | . | . | / | / | /
CCn1c(O)c(/C=N/NC(=O)c2ccccc2)c(=O)[nH]c1=S | . | / | . | . | 60 | . | / | / | .
O=C1CN=C(c2ccc(Br)cc2)c2oc3ccccc3c2N1 | . | . | . | . | 40 | . | / | / | .
C[n+]1ccc(-c2ccccc2)c2ccccc21 | . | / | . | . | 28 | . | / | / | +
O=C(O)CC[N+](=O)[O-] | . | / | . | . | . | . | / | / | /
Brc1csc(N2CCNCC2)n1 | / | / | / | . | / | . | / | / | /
O=C(CNC(=O)OCc1ccccc1)NC(Cc1ccccc1)P(=O)(Oc1ccccc1)Oc1ccccc1 (stereo not drawn) | / | / | / | . | / | . | / | / | /
Cc1cc(N(CCCl)CCCl)ccc1C=NNC(=O)c1cccnc1 | . | / | . | . | 39 | . | / | / | .
N#CC1=C(N)Oc2c(c(=O)sc3ccccc23)C1c1cccnc1 (stereo not drawn) | . | . | 22 | . | . | . | . | . | /
COC(=O)C12OCC34C(CC5C(C)=C(O)C(=O)CC5(C)C3C(O)C1O)OC(=O)C(OC(=O)/C=C(\C)C(C)C)C24 (stereo not drawn) | . | / | 29 | . | . | . | 24 | . | /
CCOC(=O)[C@]12Cc3cc(C)ccc3[C@H]1N(CCC(=O)OC)C(=O)c1cc(OC)ccc12 | / | / | . | . | . | . | / | / | /
CCCCCCC(=O)N/N=C/c1c(O)n(C2CC2)c(=S)[nH]c1=O | . | / | . | . | 56 | . | / | / | .
CCN(CC)c1ccc(/C=C/[N+](=O)[O-])cc1 | . | . | 44 | . | . | . | 54 | 28 | /
COC(=O)C1=C(c2ccc(-c3ccccc3)c(F)c2)C[C@@H]2CC[C@H]1N2C(=O)NCCCOC(C)C | . | / | . | . | . | . | / | / | /
COc1ccc(NC(=S)N2Cc3ccccc3-n3nncc3C2)c(OC)c1 | . | / | . | . | . | . | / | / | /
CN(C)C(=O)Oc1ccc(Cl)c2cccnc12 | . | . | . | . | 42 | . | / | / | .
COc1ccc(CC2NCC(O)C2OC(C)=O)cc1 (stereo not drawn) | . | / | 35 | . | . | . | 32 | . | /
COc1ccc(-n2c(/C=C/c3ccc(O)c(OC)c3)nc3ccccc3c2=O)cc1 | . | / | . | . | . | . | / | / | /
Cc1ccc(/C=C2/Sc3ccc(C(=O)N4CCC5(CC4)OCCO5)cc3NC2=O)cc1 | . | / | . | . | . | . | / | / | /
CC(O)C1C=CC=CC(=O)OC2CC3OC4C5OC5(C)CCC4(COC(=O)C4OC4(C)C(O)CO1)C2(C)C31CO1 (stereo not drawn) | . | / | 29 | . | . | . | 21 | . | /
C[C@@H]1CN([C@H](C)CO)C(=O)CCCn2nncc2CO[C@@H]1CN(C)C(=O)Oc1ccc2ccccc2c1 | . | / | . | . | . | . | / | / | /
